# Out of some 69,000 compounds screened, about 8,600 (12%) showed an effect of 50% or more. Only a selection was taken, and strong results are over-represented in it overall.
# System: Plasmodium berghei
# Experiment: Screen against P. berghei liver stage (PbLuc), transformed with Luciferase, at 10uM
# Format: functional, HepG2
# Settings: tested at 10 uM
row,Compound,INHIBITION [%]
1,CCOC(=O)C1CCCN(Cc2cc(C#N)n(C)c2C)C1 (centres undefined),24.7
2,O=C(Nc1cc(-c2ccccc2)on1)N1CC[C@H](O)C1,-51.7
3,CC(C(=O)Nc1ccc(Cl)cn1)N1CCc2nn(C)c(=O)cc2C1 (centres undefined),6.23
4,O=C(NCC1CC2(CO1)CN(Cc1cccs1)C2)C1CCC1 (centres undefined),27.6
5,COC(=O)c1ccc(CN2CCN(Cc3nc(C)no3)CC2)s1,23.2
6,CC(NCc1cnc(C2CCC2)s1)c1cccc(-n2cccn2)c1 (centres undefined),75.3
7,CC1(C(=O)NC2CCCC2)CCCN(c2cnccn2)C1 (centres undefined),-4.51
8,CCc1cnc(CCNC(C)CC(=O)Nc2cccc(C)c2C)s1 (centres undefined),15.6
9,Cc1nccc(N2CCC(=O)N(CC3CC3)C(C(C)C)C2)n1 (centres undefined),27.2
10,COc1ccccc1C(C)CNC(=O)c1c(C)nn(C)c1OC (centres undefined),0.705
11,O=C(NC1CCN(c2ncccn2)CC1)c1cc2c(cc1O)CCCC2,55
12,Cc1nc2cc(F)cc(C(=O)N3CCN(CCO)CC3)c2nc1C,-24
13,CCCS(=O)(=O)N1CCC(n2nc(-c3cc(C)oc3C)ccc2=O)CC1,68.4
14,CCCc1ccc2oc(C(=O)N3CCN(CCC(N)=O)CC3)c(C)c2c1,18.5
15,Fc1ccc(Sc2ccccc2CNC2=NCCN2)cc1,83.3
16,O=c1c2cn[nH]c2nc(SCCN2CCOCC2)n1-c1ccccc1,21.5
17,COCC(=O)N1CCc2cccc(S(=O)(=O)N3CCN(C)CC3)c2C1,8.51
18,CCN1CCOC(CNCc2csc(C)n2)C1 (centres undefined),-65.3
19,Cc1cnc(CCN(C)C(=O)c2cccc(N(C)C)c2)s1,33.7
20,CS(=O)(=O)N1CCCCC12CCN(c1nncs1)CC2,55.5
21,Cc1ccc(CNc2ccccc2-n2ccc(C)n2)nc1,40.5
22,Cc1noc2ncc(C(=O)N3CCCC(n4cccn4)C3)cc12 (centres undefined),27.8
23,CCN(C)c1ncnc2c1CCN(Cc1ccsc1)CC2,-14.1
24,O=C(COCc1ccccc1Cl)N1CCCC(n2ccnc2)C1 (centres undefined),17.5

row,Compound,INHIBITION [%]
1,CCc1c(C)nc2ccccc2c1N1CCC(NC(C)=O)CC1,37.2
2,CCOCCNC(=O)c1ccc(OC)cc1I,14.4
3,CCN1CCC2(COCc3c(C)nc(N(C)C)nc32)C1 (centres undefined),2.59
4,Cc1ncccc1NS(=O)(=O)Cc1cccc(F)c1,3.19
5,Cc1nc(CN(C)C(=O)c2cccc(CC3CCNCC3)c2)no1,34
6,Cc1cnn(C2CN(CC(=O)NCCc3ccsc3)C2)c1,22.3
7,Cc1cc(F)ccc1N1CCCC(Nc2nccn3cnnc23)C1=O (centres undefined),25.4
8,O=C1CSC(c2ccc(O)cc2)c2sccc2N1 (centres undefined),88.1
9,CC1CN(Cc2cccnc2)CCN1c1ccc2nncn2n1 (centres undefined),16.9
10,Cc1csc(NC(=O)[C@@H]2C[C@H]3[C@H](CCN3c3ncccn3)O2)n1,-16.2
11,Cc1cccc(-c2noc(CN3CCC(N4CCNC4=O)CC3)n2)c1,41.1
12,O=C(CN(Cc1cccnc1)CC1CCCO1)Nc1ccc(F)cc1 (centres undefined),21.6
13,CC(NC(=O)NCc1cccs1)c1ccc2c(c1)CCC(=O)N2 (centres undefined),-27.8
14,CC(C#N)CSc1ccccc1NCC(=O)NC(C1CC1)C1CC1 (centres undefined),43.4
15,O=C(Nc1cccnc1)[C@@H]1C[C@H]2OCC[C@H]2N(Cc2ccsc2)C1,-2.84
16,Cc1noc([C@@H]2C[C@H]3OCC[C@H]3N(CC3CCCC3)C2)n1,29.9
17,O=C1CC2(CCN(C(=O)C3CCCCC3)C2)Nc2ccccc2N1 (centres undefined),28.4
18,COc1ccc(CN(C(=O)C2CCOCC2)c2ccncc2)cc1,1.7
19,COC(=O)CCc1c(C)nn(-c2nc(C)cc(=O)[nH]2)c1C,-12.6
20,COCCn1cc2c(n1)C(CNCc1cccc(OC)c1)OCC2 (centres undefined),17.4
21,Nc1nccc(C2CCCN2CCc2ccccc2)n1 (centres undefined),37.8
22,N#Cc1cc(F)ccc1NCC1CCN(S(=O)(=O)C(F)F)CC1,65.3
23,Cc1nn(C)cc1-c1ccnc(N2CCSCC2)n1,47.2
24,Oc1cc(CNCCN2CCCCC2)nc2c(F)cccc12,13.7

row,Compound,INHIBITION [%]
1,CCSCCN1CCCN(S(C)(=O)=O)CC1,37.7
2,O=C(Cc1ccsc1)N1CCN(CC2CC2)c2ncccc2C1,29.4
3,O=C(Nc1ccccc1)C1CN(CC2CCOCC2)CC12CCOCC2 (centres undefined),-42.9
4,CCOc1ccccc1C(=O)NC(CC(=O)O)c1cccs1 (centres undefined),13.3
5,CNc1ncc(CN(C)C(=O)c2cccc(-n3cccn3)c2)cn1,25.8
6,CCc1ccccc1CNC(=O)CCc1cnn(C)c1,16.6
7,CCC[C@H]1CN(c2nccc(OC)n2)C[C@@H]1NS(=O)(=O)N(C)C,56.6
8,Cc1nn(C)c2cnn(Cc3ccc(C(=O)NCC4CCCO4)o3)c12 (centres undefined),17.6
9,C=C(C)CN(CC)C(=O)Nc1ccccc1CN(C)C(C)=O,28.7
10,CN1CCC(N2CCOC[C@H]2c2nc(-c3ccncc3)c[nH]2)CC1,35.8
11,CN1CCN([C@@H]2CCN(CC3=Cc4cc(Cl)ccc4OC3)C[C@H]2O)CC1,62.4
12,O=C1CC(NCc2cnc(N3CCCC3)nc2)CN1c1ccccc1 (centres undefined),43.9
13,Cc1ccc(N2CCc3ncc(CNc4ccccn4)n3CC2)nn1,18.4
14,CC(C)c1nc(COc2cccc3c2NC(=O)CO3)cs1,79.1
15,O=C1NC(c2ccccc2)=N[C@@]12CC[C@@H]1CN(Cc3cccnc3)C[C@@H]12,33
16,CC(=O)N1CCCC1c1nnn2cc(-c3ccncc3)ccc12 (centres undefined),61.9
17,CC(Cn1ccnc1)NC(=O)N(C)Cc1ccco1 (centres undefined),81
18,CN(C)C1CCN(Cc2cnc(S(C)(=O)=O)n2CC2CCCCC2)C1 (centres undefined),81.6
19,c1cncc(CN2CCOC(c3ncn4c(C5CC5)cccc34)C2)c1 (centres undefined),14.2
20,CCN(C(C)=O)C(c1ccc(Cl)cc1)c1ccccn1 (centres undefined),33.7
21,Cc1ncnc2c1CCN(C(=O)c1cccn1C)CC2,-0.388
22,Cc1noc([C@@H]2C[C@H]3CN(C(=O)C4CCN(C)CC4)C[C@H]3O2)n1,28.7
23,COc1cccc(Oc2nc(C)c(C(=O)O)s2)c1OC,45.5
24,CC(C)c1noc(-c2cccc(OCC(N)=O)c2)n1,-110

row,Compound,INHIBITION [%]
1,O=C(NC1CCN(C2CC2)CC1)c1cc(Cl)ccc1-n1cnnn1,62.8
2,CNC(=O)CC1CC2(CCN(S(C)(=O)=O)CC2)c2ccccc21 (centres undefined),6.66
3,CNS(=O)(=O)c1cccc(C(C)NCc2ccc(C)o2)c1 (centres undefined),35.4
4,CC(=O)N1C[C@H]2CCCN(c3ncc(C)cn3)[C@H]2C1,45.8
5,CCCSc1ncc(CN(C)CCN2CCCCC2)cn1,32.3
6,CNC(=O)CCNC(=O)CCc1c(C)nc2cc(O)nn2c1C,29.2
7,Cc1cc(C(=O)N2CCC(O)(Cn3c(C)cc4ccncc43)CC2)on1,9.05
8,Cn1nccc1C(=O)N1CCOC(Cc2cccnc2)C1 (centres undefined),39.2
9,O=C(c1nnn(-c2ccc(F)cc2)n1)N(CCO)Cc1ccccc1,-137
10,Cn1ccc(C(=O)N2CCN(c3ncccn3)CC2)cc1=O,31.3
11,COCCN1CCC(NC(=O)C/C=C/c2ccc(C(C)C)cc2)CC1,61.1
12,O=C(c1ccccc1)N1CCCn2c(CN3CCCCC3)nnc2C1,50.9
13,O=C(N[C@@H]1CN(CCc2ccc(F)cc2)C[C@H]1O)c1cscn1,54.5
14,COc1ccc(CC(=O)NCC(O)c2sccc2C)cc1OC (centres undefined),53.8
15,Cc1cnc(CNC(=O)CCCn2cnc3ccccc3c2=O)cn1,34.6
16,COc1cc(N2C[C@H]3CCN(CCN4CCCC4)C[C@H]3C2)ncn1,52.6
17,Cn1cc(C2=NOC(C(=O)NC3(c4ccccc4F)CCCC3)C2)cn1 (centres undefined),45.6
18,CN(C)Cc1noc2c1CN(Cc1ccc[nH]1)CC2,73.2
19,CN1C[C@@H]2CC[C@H]1CN(C(=O)COCc1nc3ccc(F)cc3[nH]1)C2,35.1
20,c1ccc(Sc2ccc3c(c2)OCO3)c(CNC2=NCCN2)c1,87.1
21,O=C(NCC1CC1)c1c2c(N3CCCC3)ncnc2n2ccccc12,33.4
22,CS(=O)(=O)Nc1ccn(Cc2cccc(Cl)c2)n1,22.6
23,CC(=O)N1N=C(c2ccccc2)OC1C(=O)NCCN(C(C)C)C(C)C (centres undefined),30.3
24,O=C(c1cn(-c2ccc(C(F)(F)F)cn2)nn1)N1CCCCCC1,46.1

row,Compound,INHIBITION [%]
1,O=c1ccc2c(n1Cc1cccnc1)CCN(Cc1ccoc1)CC2,-110
2,CCC(CC)n1nc(C)cc1NC(=O)C1CCCO1 (centres undefined),-56.4
3,c1ccc(-n2cc(CNCC3CCCN3c3cccnn3)cn2)cc1 (centres undefined),41.5
4,COc1c(CNCCNC(=O)c2ccc(C)c(F)c2)c(C)nn1C,11.2
5,Cc1cnc(N2CCN3C[C@H](OCc4cccc(C)n4)C[C@H]3C2)nc1,42.3
6,Cc1cc2[nH]c(O)nc2cc1NCc1ccc(F)cc1,-5.64
7,CC(O)c1cn(C2CCN(C(=O)C3(C)CCCCC3)CC2)nn1 (centres undefined),10.3
8,O=C(NCC1CCN(c2ncccn2)CC1)c1cnccn1,71.8
9,Cc1cc(NC(=O)C(C)N2CCN(c3ccccc3F)CC2)no1 (centres undefined),8.38
10,CN(Cc1cccnc1)Cc1cn2c(n1)CN(C1CCOC1)CC2 (centres undefined),28.3
11,FC(F)(F)Cn1cc(NCc2cscn2)cn1,62
12,CN(C)CCCNC(=O)c1ccc(Cl)cc1Cl,16
13,COC(=O)c1ccc(Cn2cnc(C#N)n2)cc1,6.23
14,O=C1N(Cc2cccc(F)c2F)CCCC1(O)CNCc1ccccc1 (centres undefined),40.4
15,COc1ccc(-n2nc(C(C)=O)c(C(C)=O)c2C)cc1Cl,-7.27
16,CC(=O)c1cccc(NC(=O)NCCOCC2CC2)c1,-35.9
17,CCS(=O)(=O)N1Cc2nnn(C)c2C(COCCN(C)C)C1 (centres undefined),48.2
18,Cc1[nH]nc(CCC(=O)N2C[C@@H]3CC[C@H]2CN(C(=O)N(C)C)C3)c1C,45.4
19,CNC(=O)c1cc2c(nc1N(C)C)CCN(c1ncc(F)cn1)CC2,50.3
20,Cc1ccc(-c2cn[nH]c2C2CCCN(c3cc(N)ncn3)C2)cc1 (centres undefined),75.4
21,CC(NC1CCSCC1)c1ccccc1-n1cccn1 (centres undefined),-4.12
22,CC(NC(=O)NCc1cccnc1N(C)C)c1cccs1 (centres undefined),37.9
23,O=C(NC[C@H]1OC[C@@H](NC2CCC2)[C@@H]1O)c1cccs1,18.4

# Source: ChEMBL document CHEMBL4513216, “Probing the Open Global Health Chemical Diversity Library for Multistage-Active Starting Points for Next-Generation Antimalarials” (ACS Infect Dis, 2020)
